Where “and” joins values, the source holds several entries; their conditions need not be identical. Equal values may be shown once. Inconclusive results are not listed. Some compounds were tested as several samples or in several runs, with calls that do not always agree. Calls of active or inactive are those of the source. How the source made its calls, unless noted: active means hit-call score of the fitted dose curve at least 0.9, where 1 is the maximum; inactive means score below 0.9.
Columns and labels:
[1] = IUF_NPC1a_proliferation_area_72hr: Leibniz Research Institute for Environmental Medicine (IUF) 72-hour Neural Progenitor Cell Proliferation Area Assay (NPC1a) (AID 2284208)
In short: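 hNPC spheres (human fetal cortex, GW 16-19), one per poly-Hema U-bottom well; EGF+FGF medium; dosed day 0, no re-dosing; 72 h, 37C, 5% CO2; phase-contrast sphere area; DMSO = baseline; minus-GF = positive ctrl.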

[2] = CCTE_Mundy_HCI_Cortical_Synap_Neur_Matur_NeuriteSpotCountPerNeuriteLength: CCTE's Synaptogenesis and Neurite Maturation Assay in rat cortical cells for Neurite Spot Count per Neurite Length, Mundy Lab (AID 2284210)
In short: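 Rat primary cortical cultures, AraC added at DIV 5 to suppress glia; chemical exposure from DIV 7 to DIV 12. Fixed cells stained for MAP2 and synaptophysin plus Hoechst; synaptophysin puncta per neurite length quantified by high-content imaging, relative to DMSO.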

[3] = CCTE_Mundy_HCI_Cortical_Synap_Neur_Matur_BPCount: CCTE's Synaptogenesis and Neurite Maturation Assay in rat cortical cells for Branch Point Count, Mundy Lab (AID 2284211)
In short: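 Rat primary cortical cultures, AraC added DIV 5; chemicals dosed DIV 7 through DIV 12. Fixed cells stained for MAP2, synaptophysin and Hoechst; neurite branch points counted by automated high-content imaging, fitted relative to DMSO.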

[4] = CCTE_Mundy_HCI_Cortical_NOG_NeuriteCount: CCTE's Neurite Outgrowth Assay in rat cortical cells for Neurite Count, Mundy Lab (AID 2284212);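 further: cells fixed about two days after chemical exposure began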
In short: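 Neurite number per cell from high-content imaging of betaIII-tubulin immunostaining, with Hoechst nuclear counterstain.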

[5] = CCTE_Mundy_HCI_Cortical_NOG_NeuriteLength: CCTE's Neurite Outgrowth Assay in rat cortical cells for Neurite Length, Mundy Lab (AID 2284213);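 on AC50: neurites imaged about 48 to 50 h after chemical exposure began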
In short: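 Neurite length was read by high-content imaging of βIII-tubulin-labelled neurites in rat primary cortical cultures. Activity was fitted relative to DMSO.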

[6] = CCTE_Mundy_HCI_Cortical_Synap_Neur_Matur_NeuriteLength: CCTE's Synaptogenesis and Neurite Maturation Assay in rat cortical cells for Neurite Length, Mundy Lab (AID 2284214)
In short: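 Rat cortical neurons, AraC at DIV 5; compound + media change DIV 7, end DIV 12 (288.33 h). Fix, MAP2/synaptophysin/Hoechst immunostain, automated HCI of neurite length vs DMSO.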

[7] = CCTE_Mundy_HCI_Cortical_Synap_Neur_Matur_NeuriteCount: CCTE's Synaptogenesis and Neurite Maturation Assay in rat cortical cells for Neurite Count, Mundy Lab (AID 2284222);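 on outcome: exposure from day 7 to day 12 in vitro with readout at day 12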
In short: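 Primary rat cortical cells were plated, treated with AraC at DIV 5, then exposed to chemicals from DIV 7 through DIV 12. After fixation and immunostaining for MAP2 and synaptophysin, imaging quantified neurites, with DMSO as the negative control.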

[8] = CCTE_Mundy_HCI_Cortical_Synap_Neur_Matur_CellBodySpotCount: CCTE's Synaptogenesis and Neurite Maturation Assay in rat cortical cells for Cell Body Spot Count, Mundy Lab (AID 2284223)
In short: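 Read-out: cell body-associated synaptophysin puncta per neuron, imaged after MAP2, synaptophysin and Hoechst staining. Rat cortical cells, AraC DIV 5, chemical dosing DIV 7, fixation DIV 12. Activity fitted in positive direction relative to DMSO baseline.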

[9] = CCTE_Mundy_HCI_hNP1_Pro_ResponderAvgInten: CCTE's Proliferation Assay in human neuroprogenitor cells, Mundy Lab (AID 2284224; active means hit-call score of the fitted dose curve at least 0.9, where 1 is the maximum;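 further: human neural progenitor cells hNP1 derived from WA09 embryonic stem cells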)
In short: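 Proliferation read as average intensity of BrdU-positive cells, imaged at 26.25 h post-dosing: chemical exposure started after 40–44 h culture, BrdU during final 4 h, paraformaldehyde fixation. Positive-direction fit relative to DMSO.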

[10] = TAMU_PeakParms_SingleDonor1434_Chronotropy: Texas A&M University (TAMU) 1.5-hr Human Induced Pluripotent Stem Cell (iPSC)-derived Cardiomyocytes Calcium (Ca+2) Flux Assay for Cardiotoxicity: Chronotropy (changes in peak frequency) (AID 2284217); settings: actives raise or lower the signal
In short: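 iPSC-CMs, donor 1434; 4 conc (0.2–100 uM), 0.5% v/v DMSO, 90 min, 37C/5% CO2; Ca2+ flux fluorescence → peak.freq.avg; peak.freq.avg = 0 dropped; bidirectional fit vs DMSO; EC05 POD.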

[11] = CCTE_Mundy_HCI_hN2_NOG_NeuriteCount: CCTE's Neurite Outgrowth Assay in human hN2 cells for Neurite Count, Mundy Lab (AID 2284219; active means hit-call score of the fitted dose curve at least 0.9, where 1 is the maximum)
In short: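 In this morphology assay, hNP1-derived neurons received test chemical 2 h post-plating and were fixed two days later in warm paraformaldehyde/sucrose containing Hoechst 33342. Neurites, labelled by rabbit anti-βIII-tubulin (1:800) and Alexa Fluor-488 (1:500), were counted automatically.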

[12] = CCTE_Mundy_HCI_hN2_NOG_NeuriteLength: CCTE's Neurite Outgrowth Assay in human hN2 cells for Neurite Length, Mundy Lab (AID 2284220; active means hit-call score of the fitted dose curve at least 0.9, where 1 is the maximum)
In short: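 Read-out is neurite length from high-content imaging of βIII-tubulin/Alexa Fluor-488-labelled neurons, referenced to DMSO controls.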

[13] = CCTE_Mundy_HCI_hN2_NOG_NeuronCount: CCTE's Neurite Outgrowth Assay in human hN2 cells for Neuron Count, Mundy Lab (AID 2284221; active means hit-call score of the fitted dose curve at least 0.9, where 1 is the maximum)
In short: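 Read-out is the number of betaIII-tubulin-positive neurons imaged by automated high-content analysis, with DMSO as negative control.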

## CCOP(=O)(NC(C)C)Oc1ccc(SC)c(C)c1 (stereo not given)
[1]
  outcome: inactive
[2]
  outcome: inactive
[3]
  outcome: inactive
[4]
  outcome: inactive
[5]
  outcome: inactive
[6]
  outcome: inactive
[7]
  outcome: inactive
[8]
  outcome: inactive
[9]
  outcome: inactive

## CCOP(=O)(OCC)Oc1cc(C)nc(C(C)C)n1
[1]
  outcome: inactive
[2]
  outcome: inactive
[3]
  outcome: inactive
[4]
  outcome: inactive
[5]
  outcome: inactive
[6]
  outcome: inactive
[7]
  outcome: inactive
[8]
  outcome: inactive
[9]
  outcome: inactive

## CN1COCN(Cc2cnc(Cl)s2)C1=N[N+](=O)[O-]
[1]
  outcome: inactive
[2]
  outcome: inactive
[3]
  outcome: inactive
[4]
  outcome: inactive
[5]
  outcome: inactive
[6]
  outcome: inactive
[7]
  outcome: inactive
[8]
  outcome: inactive
[9]
  outcome: inactive

## C[N+]1(C)CCCCC1
[1]
  outcome: inactive
[2]
  outcome: inactive
[3]
  outcome: inactive
[4]
  outcome: inactive
[5]
  outcome: inactive
[6]
  outcome: inactive
[7]
  outcome: inactive
[8]
  outcome: inactive

## CC1=NNC(=O)N(/N=C/c2cccnc2)C1
[1]
  outcome: inactive
[2]
  outcome: inactive
[3]
  outcome: inactive
[4]
  outcome: inactive
[5]
  outcome: inactive
[6]
  outcome: inactive
[7]
  outcome: inactive
[8]
  outcome: inactive

## CC[C@H](C)[C@H]1O[C@]2(C=C[C@@H]1C)C[C@@H]1C[C@@H](C/C=C(\C)[C@@H](O[C@H]3C[C@H](OC)[C@@H](O[C@H]4C[C@H](OC)[C@@H](NC)[C@H](C)O4)[C@H](C)O3)[C@@H](C)/C=C/C=C3\CO[C@@H]4[C@H](O)C(C)=C[C@@H](C(=O)O1)[C@]34O)O2
[1]
  AC50: 5.17 µM (active) and 2.01 µM (active)
[2]
  AC50: 587 nM (active) and 1 µM (active)
[3]
  AC50: 428 nM (active) and 668 nM (active)
[4]
  AC50: 1.47 µM (active) and 1.53 µM (active)
[5]
  AC50: 1.24 µM (active) and 1.58 µM (active)
[6]
  AC50: 387 nM (active) and 828 nM (active)
[7]
  AC50: 657 nM (active) and 1.79 µM (active)
[8]
  AC50: 1.12 µM (active) and 1.1 µM (active)
[9]
  outcome: inactive

## CC(C)N(C(=O)SCC(Cl)=C(Cl)Cl)C(C)C
[1]
  outcome: inactive
[2]
  AC50: 25 µM (active)
[3]
  outcome: inactive
[4]
  outcome: inactive
[5]
  outcome: inactive
[6]
  AC50: 15 µM (active)
[7]
  outcome: inactive
[8]
  AC50: 24.1 µM (active)

## C=C(C)[C@H]1Cc2c(ccc3c2O[C@@H]2COc4cc(OC)c(OC)cc4[C@@H]2C3=O)O1
[1]
  AC50: 756 nM (active) and 41.6 nM (active)
[4]
  AC50: 0.053 µM (active)
[5]
  AC50: 0.0253 µM (active)
[10]
  outcome: inactive

## CCOP(=S)(OCC)Oc1ccc2c(C)c(Cl)c(=O)oc2c1
[2]
  outcome: inactive
[3]
  AC50: 50 µM (active)
[4]
  AC50: 89.6 µM (active)
[5]
  AC50: 84.7 µM (active)
[6]
  AC50: 50 µM (active)
[11]
  AC50: 22.1 µM (active)
[12]
  AC50: 18.6 µM (active)
[13]
  AC50: 18.9 µM (active)
[7]
  outcome: inactive
[8]
  outcome: inactive
[9]
  outcome: inactive

## CON=C(C(=O)OC)c1ccccc1CON=C(C)c1cccc(C(F)(F)F)c1
[1]
  AC50: 9.57 µM (active)
[2]
  AC50: 0.489 µM (active)
[3]
  AC50: 0.446 µM (active)
[4]
  AC50: 1.2 µM (active)
[5]
  AC50: 1.14 µM (active)
[6]
  AC50: 0.954 µM (active)
[7]
  AC50: 1.24 µM (active)
[8]
  AC50: 3.43 µM (active)
[9]
  AC50: 79.9 µM (active)

## COP(=O)(NC(C)=O)SC (stereo not given)
[1]
  outcome: inactive
[2]
  outcome: inactive
[3]
  outcome: inactive
[4]
  outcome: inactive
[5]
  outcome: inactive
[6]
  outcome: inactive
[11]
  outcome: inactive
[12]
  outcome: inactive
[7]
  outcome: inactive
[8]
  outcome: inactive

## CC(=NC#N)N(C)Cc1ccc(Cl)nc1
[1]
  outcome: inactive
[2]
  outcome: inactive
[3]
  outcome: inactive
[4]
  outcome: inactive
[5]
  outcome: inactive
[6]
  outcome: inactive
[7]
  outcome: inactive
[8]
  outcome: inactive
[9]
  outcome: inactive

## CCOP(=S)(Oc1cnc(C(C)(C)C)nc1)OC(C)C (stereo not given)
[1]
  outcome: inactive
[2]
  AC50: 16.5 µM (active)
  outcome: inactive
[3]
  AC50: 25.2 µM (active)
  outcome: inactive
[4]
  AC50: 26.4 µM (active)
  outcome: inactive
[5]
  AC50: 26.1 µM (active)
  outcome: inactive
[6]
  AC50: 20.1 µM (active)
  outcome: inactive
[11]
  outcome: inactive
[12]
  outcome: inactive
[13]
  AC50: 79.3 µM (active)
[7]
  AC50: 18.6 µM (active)
  outcome: inactive
[8]
  AC50: 14.6 µM (active)
  outcome: inactive
[9]
  AC50: 77.6 µM (active)
  outcome: inactive

## CCOP(=S)(OCC)OC(Cl)C(Cl)(Cl)Cl (stereo not given)
[1]
  outcome: inactive
[2]
  AC50: 16.5 µM (active)
  outcome: inactive
[3]
  AC50: 70.5 µM (active) and 13.3 µM (active)
[4]
  AC50: 75.7 µM (active) and 31.8 µM (active)
[5]
  AC50: 66.9 µM (active) and 32.2 µM (active)
[6]
  AC50: 85.1 µM (active) and 12.1 µM (active)
[7]
  AC50: 12.8 µM (active)
  outcome: inactive
[8]
  AC50: 16.7 µM (active)
  outcome: inactive
[9]
  AC50: 50 µM (active) and 75.1 µM (active)

## CCOP(=O)(SC(C)CC)N1CCSC1=O (stereo not given)
[2]
  outcome: inactive
[3]
  outcome: inactive
[4]
  outcome: inactive
[5]
  outcome: inactive
[6]
  outcome: inactive
[11]
  outcome: inactive
[12]
  outcome: inactive
[13]
  outcome: inactive
[7]
  outcome: inactive
[8]
  outcome: inactive
